Several values for one entry are separate records, joined by “and”; a condition that tells them apart may be missing. Identical values can stand only once. In all, about 16,000 compounds went through this assay and about 2,600 (16%) were called active. Roughly 20% stayed inconclusive and do not appear here. The call rests on the fitted dose curve; in most records, active means well fitted curve in the direction sought with a large enough effect; inconclusive means small, poorly fitted or top-dose-only effect, or effect the other way; inactive means no such curve, though single readings can be large or run the other way. Only a sample is shown. Some compounds were tested as several samples or in several runs, with calls that do not always agree.
These molecules were tested against Cytochrome P450 2D6 (Homo sapiens) (UniProt P10635) (assay: Cytochrome panel assay with activity outcomes). Settings: recombinant CYP, pro-luciferin dealkylation, luminescence, p450-cyp2d6; series mostly up to 57.1 µM; activity, negative = inhibition: at the top concentration.
On the % scale 0 is the no-effect control and ±100 the full control effect.

Chain of Cytochrome P450 2D6 (Homo sapiens) (P10635 whole entry, looked up): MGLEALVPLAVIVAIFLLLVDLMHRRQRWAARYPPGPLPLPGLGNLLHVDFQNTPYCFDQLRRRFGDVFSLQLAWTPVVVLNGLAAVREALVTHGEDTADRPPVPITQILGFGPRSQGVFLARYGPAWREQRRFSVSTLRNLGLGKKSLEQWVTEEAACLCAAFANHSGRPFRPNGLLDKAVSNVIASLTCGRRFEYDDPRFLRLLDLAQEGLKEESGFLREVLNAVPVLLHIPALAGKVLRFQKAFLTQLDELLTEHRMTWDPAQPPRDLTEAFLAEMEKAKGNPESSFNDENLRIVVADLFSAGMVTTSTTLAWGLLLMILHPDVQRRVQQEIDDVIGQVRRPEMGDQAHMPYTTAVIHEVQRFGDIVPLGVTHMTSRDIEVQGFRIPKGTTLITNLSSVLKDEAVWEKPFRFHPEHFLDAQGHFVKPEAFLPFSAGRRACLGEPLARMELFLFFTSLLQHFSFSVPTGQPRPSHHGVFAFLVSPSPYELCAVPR

Compound	activity, negative = inhibition	AC50
O=C(NCc1ccco1)c1cc(C(=O)C2CC2)c[nH]1	4.02% (inactive)	–
Cc1cccn2c(/C=N/OCc3cccc(F)c3)c(-c3ccc(Cl)cc3)nc12	-23.8% (inactive)	–
CCN1C(=O)CC(N2CCN(CC(=O)NC(C)C)CC2)C1=O (stereo not drawn)	22.1% (inactive)	–
CN1[C@@H]2CC[C@H]1CC(OC(c1ccccc1)c1ccccc1)C2 (stereo partly drawn)	–	2 µM (active) and 1.26 µM (active)
O=C(Nc1ccccc1-c1nc2ccccc2[nH]1)c1ccc(S(=O)(=O)N2CCCCC2)cc1	-16.2% (inactive)	–
CO[C@@H]1COC(=O)CC=C[C@@H](C)[C@@H]2C=C[C@@H](O)[C@@H](COC(=O)C/C=C\[C@H]1C)O2	20% [at 11.4 µM] (inactive)	–
CCOC(=O)N/N=C1/C[C@@H](O)[C@@H](O)[C@@H]2[C@@H]3C(=O)N(C(C)(C)C)C(=O)[C@H]3CC[C@H]12	-1.55% [at 11.4 µM] (inactive)	–
N#Cc1nc(-c2ccc(OCc3ccccc3)cc2)oc1NCCN1CCOCC1	-19.7% (inactive)	–
CC(C)Oc1ccc(CSC(=N)N)cc1	–	14.1 µM (active)
CN(C)CCCN1c2ccccc2Sc2ccc(C(F)(F)F)cc21	–	794 nM (active) and 398 nM (active)
CCCc1cc(=O)oc2c(CN3CCOCC3)c(O)ccc12	–	2.24 µM (active)
CC(C)C(NC(=O)C1CCCCC1)C(=O)NCc1ccccn1 (stereo not drawn)	18.3% (inactive)	–
Nc1ncnc2c1ncn2[C@H]1O[C@@H](C(=O)OCCO)[C@@H](O)[C@H]1O	17% [at 11.4 µM] (inactive)	–
O=C(c1cc(C(F)(F)F)cc(C(F)(F)F)c1)N1CCC2(CC1)CN(c1ccncc1)C2	-15.3% (inactive)	–
O=C(c1cccc(F)c1)N1CCC2(CC1)CN(c1ccncc1)C2	-4.06% (inactive)	–
Cc1ccc(-n2c(SCC(=O)N3CCOCC3)nnc2-c2cccnc2)cc1	0.21% (inactive)	–
CC(=O)[C@H]([C@@H](c1ccccc1)N1CCOCC1)N1CCOCC1	-3.05% [at 11.4 µM] (inactive)	–
Cn1c(=O)c(-c2ccc(Cl)cc2)nc2cnc(Oc3ccccc3)nc21	-0.772% (inactive)	–
CN1CCN(c2nc3c(c(=O)n(C)c(=O)n3C)n2C)CC1	6.17% [at 11.4 µM] (inactive)	–
Cn1c(-c2ccc3c(c2)OCO3)cc(=O)c2ccccc21	–	1.58 µM (active)
C=CCNC(=O)c1onc(CSc2ccc(F)cc2)c1C(=O)O	-10.6% (inactive)	–
O=C(CN1C(=O)c2ccccc2C1=O)NC1(C(=O)O)CCCC1	2.83% [at 11.4 µM] (inactive)	–
CC(C)C(=O)Nc1ccc(C(=O)NNC(=O)CCCOc2ccc(Cl)cc2Cl)cc1	-9.88% (inactive)	–
O=c1c(-c2cccs2)nc2cncnc2n1Cc1ccccc1	-2.29% (inactive)	–

Compound	activity, negative = inhibition	AC50
Cc1ccc(-n2[nH]c(=O)c3cccnc32)cc1	17% (inactive)	–
COc1ccc(C2N(c3ccccn3)C(=O)C3CCCN32)c(OC)c1 (stereo not drawn)	4% (inactive)	–
COc1ccc(C(=O)N2CCC[C@@]3(CCN(Cc4ccccc4)C3)C2)cc1	–	7.94 µM (active)
O=C(O)c1ccc(OCc2ccccc2)c(Cl)c1	4.91% [at 11.4 µM] (inactive)	–
O=C(NNc1cccc(Cl)n1)Nc1ccccc1Cl	-31.9% (inactive)	–
COc1ccc2nccc(SCC(=O)O)c2c1	-10.3% [at 11.4 µM] (inactive)	–
CC1(C)Oc2cc(N)c([N+](=O)[O-])cc2O1	-5.57% (inactive)	–
O=Nc1ccc(NOC(=O)c2ccc(Br)cc2)cc1	8.91% (inactive)	–
O=C1C[C@H]2C(=O)[C@@H]1[C@@H](C(=O)O)[C@H]2C(=O)O	11.5% [at 11.4 µM] (inactive)	–
O=C(CC1(O)CCCCC1)OC1CCCC1	-5.94% [at 11.4 µM] (inactive)	–
COC(=O)[C@@]1(Cc2ccc(OC)cc2)[C@@H]2C(=CC(=O)[C@H]2CC(=O)C(=O)N2CCCC2)CN1C(=O)c1ccccc1	-5.71% (inactive)	–
COC(=O)N1CCC2(CCCN(Cc3ccccc3OC)C2)CC1	–	3.16 µM (active)
COc1cccc(Cn2c(=O)c(-c3cn(C)c4ccccc34)nc3cncnc32)c1	0.612% (inactive)	–
O=C(CN1C(=O)c2ccccc2C1=O)NCC(=O)OCC(=O)c1ccc(Br)cc1	8.27% (inactive)	–
O=C1c2ccccc2C(=O)N1CCCCN(C(=O)c1cccc([N+](=O)[O-])c1)c1ccc(Cl)cc1	-20.7% (inactive)	–
CCNc1ncc2nc(CCc3ccccc3)c(=O)n(-c3ccc(OC)cc3)c2n1	–	0.251 µM (active)
Cc1cc(=O)oc(C)c1C(=O)NCc1ccccn1	6.42% (inactive)	–
Cc1cccc2c1OCC/C2=N\NC(=O)COc1ccccc1Cl	6.96% (inactive)	–
O=C1C=C(Nc2nc(C(=O)O)cc(=O)[nH]2)c2ccccc2C1=O	-6.72% [at 11.4 µM] (inactive)	–
O=c1c(-c2ccc(F)cc2)nc2cnc(N3CCNCC3)nc2n1-c1ccccc1	-8.75% (inactive)	–
O=C(c1csnn1)N1CCC2(CC1)CN(Cc1cc(C(F)(F)F)cc(C(F)(F)F)c1)C2	–	12.6 µM (active)
O=S(=O)(c1ccccc1)N1CCC2(CCCN(Cc3nccs3)C2)CC1	12% (inactive)	–
CC(C)Nc1nc(Oc2ccc(Cl)cc2)cc(C(F)(F)F)n1	-11.5% (inactive)	–
COc1ccc(C(=O)NNC(=O)CSc2nnc(COc3ccc4ccccc4c3)n2C)cc1	-0.0652% (inactive)	–

Compound	activity, negative = inhibition	AC50
CC(Sc1nnc(C(C)N(C)C)n1-c1ccc(Cl)cc1)C(=O)Nc1ccc2c(c1)OCO2 (stereo not drawn)	–	14.1 µM (active)
CC(=O)Nc1nnc(S(N)(=O)=O)s1	2.74% [at 25.6 µM] (inactive)	–
O=C(O)c1ccccc1OP(=O)(O)O	5.46% [at 25.6 µM] (inactive)	–
COc1ccc(OC)c(NC(=O)CSCc2cnn(-c3ccccc3)c2-n2cccc2)c1	-26.4% (inactive)	–
Nc1c2c(nc3ccccc13)CCCC2	–	5.01 µM (active) and inactive
Cc1cc(C)c(C)c(S(=O)(=O)ON2C(=O)c3ccccc3C2=O)c1C	-29.2% (inactive)	–
O=C(O)c1cccnc1C(=O)O	8.44% (inactive)	–
O=C(NC12CC3CC(CC(C3)C1)C2)N1CCN(c2nc(-c3ccccc3)cs2)CC1	3.04% (inactive)	–
N#Cc1cccc(-c2nc(Nc3ccccc3)c3ccccc3n2)c1	9.28% (inactive)	–
O=c1cc(CN2CCN(c3ccc(F)cc3)CC2)c2cc3c(cc2o1)CCCC3	-19.7% (inactive)	–
CC[C@@]12CCCN3CCc4c(n(c5ccccc45)[C@](O)(C(=O)OC)C1)[C@H]32	–	inactive and 251 nM (active)
Cc1nn(Cc2c(Cl)cccc2Cl)c(C)c1NC(=O)c1cnn2c(C(F)F)cc(-c3ccccc3)nc12	-9.88% (inactive)	–
Cc1ccc(C(=O)Nc2ccc3nccnc3c2)cc1	-24.5% (inactive)	–
O=C(C1CCN(S(=O)(=O)N2CCOCC2)CC1)N1CCN(Cc2ccccc2)CC1	-1.18% (inactive)	–
CCC1CC2CC(NC(C)=O)C1C2 (stereo not drawn)	-23.4% (inactive)	–
Cc1cc(C)c(C(N)=O)c(SCC(=O)c2ccc(Cl)cc2)n1	-3.15% (inactive)	–
C/C(=N\NC(=O)CSCc1ccc(Cl)cc1)c1ccc2c(c1)OCCO2	–	0.562 µM (active)
Cc1ccccc1C(=O)NNC(=O)c1ccoc1C	-3.55% (inactive)	–
CCCNC(=O)OC[C@@H]1O[C@H](CCO/N=C(\C)CCN2CCCc3nc(C)c(C)cc32)C=C[C@@H]1Oc1ccc(OC)cc1	-18.3% [at 11.4 µM] (inactive)	–
COc1ccccc1-c1c(C)oc2c(CN3CCN(CCO)CC3)c(O)ccc2c1=O	-8.47% (inactive)	–
COc1ccccc1C(=O)NN1C(=O)C2C3C=CC(O3)C2C1=O (stereo not drawn)	3.94% (inactive)	–
O=C(O)COc1ccc(OCCNC[C@@H](O)COc2ccccc2)cc1	-10.1% (inactive)	–
CS(=O)(=O)N1CCC[C@@]2(CCN(c3ccncc3)C2)C1	-1.64% (inactive)	–
CN1CCN(c2ncc3ncc(=O)n(CCC#N)c3n2)CC1	1.57% (inactive)	–

Compound	activity, negative = inhibition	AC50
Cc1ccc(/C=N/NC(=O)Cn2nccc2C)o1	-1.83% (inactive)	–
O=C(c1cnccn1)N1CCC[C@@]2(CCN(c3ccccn3)C2)C1	-16.8% (inactive)	–
O=C(Nc1cccc(-c2cnc3ccccc3n2)c1)c1ccc(Cl)cc1	-4.08% (inactive)	–
N#Cc1cccc(-c2nccc(NCc3ccccc3)n2)c1	–	7.94 µM (active)
COc1ccc(C2C(C(=O)N3CCOCC3)c3ccccc3C(=O)N2c2ccc(OC)cc2)cc1 (stereo not drawn)	-7.47% (inactive)	–
CCCn1nc2cc(C(=O)NCc3ccc4c(c3)OCO4)ccc2c1OCC	-40.6% (inactive)	–
CC(=O)NN1C(=O)c2ccc(Oc3ccc([N+](=O)[O-])cc3)cc2C1=O	-5.87% (inactive)	–
CC(=O)NCCNc1ncnc2ccc(-c3ccc4c(c3)OCO4)cc12	–	10 µM (active)
CNCC[C@H](Oc1ccccc1OC)c1ccccc1	–	1.26 µM (active) and inactive
Cc1nn(C)c(C(=O)NNC(=S)Nc2ccc(Cl)cc2)c1[N+](=O)[O-]	-24.6% (inactive)	–
COc1cc(C)ccc1OCCCOc1ccccc1Br	-13.8% (inactive)	–
Cc1cc(OC(=O)c2ccccc2Cl)cc(=O)n1C	-6.09% (inactive)	–
CCOC(=O)N/N=C1/C[C@@H](O)[C@@H](O)[C@@H]2[C@@H]3C(=O)N(Cc4ccccc4)C(=O)[C@H]3CC[C@H]12	9.96% [at 11.4 µM] (inactive)	–
CCOc1cc(/C=N/NC(=O)COc2cccc(C)c2)ccc1OC(=O)c1cccs1	-17.2% (inactive)	–
Cc1ccc(-n2c(CCC(=O)O)ccc2-c2cccs2)cc1C	3.62% (inactive)	–
COc1ccc(C2N=C(N)N=C(N)N2c2ccccc2OC)cc1OC (stereo not drawn)	–	7.08 µM (active)
CC(=O)Nc1c(C)nn(-c2ccc(C)c(C)c2)c1C	-12.7% (inactive)	–
COC(=O)C1=C(N)N(c2ccccc2C(F)(F)F)C2=C(C(=O)CCC2)C1c1ccc2c(c1)OCO2 (stereo not drawn)	–	28.2 µM (active)
CCN1CCN(C(=O)N[C@H](C(=O)N[C@@H]2C(=O)N3[C@@H]2SC(C)(C)[C@@H]3C(=O)O)c2ccccc2)C(=O)C1=O	–	inactive
Fc1ccc(Nc2ncncc2-c2ccoc2)cc1	-13.4% (inactive)	–
CCCCC(=O)Nc1ccc(C(=O)NNC(=O)CCc2ccccc2)cc1	8.04% (inactive)	–
